Assay outcomes: PubChem BioAssay, National Center for Advancing Translational Sciences (NCATS)
SMN2 splice enh: enhancers of SMN2 splice variant expression; HEK293 SMN2-luciferase splicing reporter, luminescence, 30-36 h; Potency, µM (series often up to 46.1 µM), inactives show top-dose activity change, positive = activation, most hits filed as activators; 2.8% of 210,000 active; AID 1458; further: % of control where 0% means no effect; nearly all actives have a fitted effect of over 55% in size
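HEK293 cells carry an SMN2 minigene-luciferase reporter in which exon 7 inclusion puts luciferase in frame. Cells were seeded at 2000 cells/well, attached for 10-12 hours, then exposed to compounds for 30-36 hours at 37C before ONE-Glo luminescence.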
p53 reactivation: re-activators of mutant p53; 0.063% of 320,000 active; Potency, µM (series often up to 92.2 µM), for the others: at the highest dose activity change, positive = activation, hits mostly activators; H1299 p53-A138V BP100-luciferase reporter, luminescence, 24 h; further: % of control where 0% means no effect; nearly all actives have a fitted effect of over 45% in size
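H1299 (p53-null), stable ts p53-A138V + BP100-Luc; 1000 cells/well, Opti-MEM/10% FBS; cpd 4 pt, 1:5; 24 h, 37 deg C, 5% CO2; detection reagent 10 min RT; luminescence.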
Rab9 promoter act: activates the Rab9 promoter; 2.8% of 320,000 active; Potency, µM (titrated, usually from 9.22 µM), without a hit: at the highest dose activation, negative = inhibition, actives largely listed as activators; Huh7 Rab9 promoter-luciferase reporter, luminescence, 24 h; further: % of control where 0% means no effect; nearly all actives have a fitted effect of over 60% in size
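Luciferase signal after 10 min detection reagent at ambient indicates Rab9 promoter upregulation; stably transfected Huh7 cells were treated 24 h with compound in DMSO at 37 °C, 5% CO2.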
ELG1 genotoxic: induces genotoxicity in HEK293T cells with luciferase-tagged ELG1 | Potency, µM (titrated, usually from 46 µM), for the others: at the top dose activity change, positive = activation, usual class: activators | 1.3% of 330,000 active | AID 504466 | HEK293T ELG1-luciferase reporter, luminescence, 16 h; further: % of control where 0% means no effect; nearly all actives have a fitted effect of over 60% in size
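Reporter readout depends on ELG1 protein level, which increases with genetic stress. After 16 hr compound exposure at 37 °C, luciferase activity was quantified using ONE-Glo.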
NPC1 prom act: activators of NPC1 promoter; Huh7 NPC1 promoter luciferase reporter, 24 h; Potency, µM (series often up to 9.22 µM), for inactives: at the highest dose activation, most hits filed as activators; 2.4% of 320,000 active; AID 485313; further: % of control where 0% means no effect; nearly all actives have a fitted effect of over 60% in size
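Luminescence read-out of NPC1 promoter-driven luciferase in stably transfected Huh7 cells; compounds delivered in DMSO and left 24 h at 37C, 5% CO2, qHTS titration format.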
FLuc counter: counter-screen for miR-21 project: firefly luciferase inhibitors or activators | 6.9% of 360,000 active | purified FLuc, Km substrates, luminescence inhibition | Potency, µM (doses to about 57.5 µM), inactives show at the top dose activity change, negative = inhibition, hits mostly inhibitors;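 further: plate controls were vehicle for no effect and reference inhibitor for full effect; nearly all actives have a fitted effect of over 55% in size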
Target sequence (P08659 whole entry, looked up): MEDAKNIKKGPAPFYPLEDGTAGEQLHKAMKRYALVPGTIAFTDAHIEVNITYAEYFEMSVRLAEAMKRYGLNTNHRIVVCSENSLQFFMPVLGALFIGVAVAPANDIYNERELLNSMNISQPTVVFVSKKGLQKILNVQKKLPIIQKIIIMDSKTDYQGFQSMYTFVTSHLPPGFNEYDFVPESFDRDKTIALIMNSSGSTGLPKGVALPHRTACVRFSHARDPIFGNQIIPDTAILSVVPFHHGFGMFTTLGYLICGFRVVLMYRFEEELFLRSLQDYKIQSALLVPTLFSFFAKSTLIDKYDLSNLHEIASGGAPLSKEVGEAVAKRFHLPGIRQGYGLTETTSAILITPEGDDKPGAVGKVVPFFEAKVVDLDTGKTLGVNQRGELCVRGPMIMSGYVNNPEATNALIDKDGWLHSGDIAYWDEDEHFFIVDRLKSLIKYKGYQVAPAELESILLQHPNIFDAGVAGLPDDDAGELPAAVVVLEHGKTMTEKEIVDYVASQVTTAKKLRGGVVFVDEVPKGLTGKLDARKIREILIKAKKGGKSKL
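Biochemical qHTS of compounds, final roughly 60 µM downward over six points, against 10 nM purified firefly luciferase using Km concentrations of substrates (10 uM D-luciferin, 10 uM ATP) in Tris acetate pH 7.5 buffer; luminescence output.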
* hit, by the source's call; ? = inconclusive; . = no result given; [ ] = another dose, or the depositor's remark. Sampled rows, rich in hits. Any-hit rate of the full collection: about 7.4%. The call rests on the fitted dose curve; in most records, active means well fitted curve in the direction sought with a large enough effect; inconclusive means small, poorly fitted or top-dose-only effect, or another doubt; inactive means no such curve, though single readings can be large; an effect the other way counts as inactive or inconclusive. Potency means the concentration at half of the fitted maximal effect.

SMILES	SMN2 splice enh	p53 reactivation	Rab9 promoter act	ELG1 genotoxic	NPC1 prom act	FLuc counter
COc1ccc(NC(=O)c2ccccc2Oc2ccccc2)cc1	.	.	0.9%	4.6%	2.8%	-10.1%
Cc1cc(O)c(/C=N/Nc2ccc(Cl)cc2)c(=O)o1	-21.1%	2.7%	14.8%	9.6%	19.9%	2.69µM*
Clc1ccc(-c2nnc(-c3ccc(Br)o3)o2)c(Cl)c1	?	?	?	9.2µM*	1.58µM*	3.01µM*
Cc1ccc(OCc2cc(C(=O)NCCc3cccnc3)no2)cc1C	.	26.6%	?	3.8%	?	?
O=c1cnc2cnc(OCc3ccccc3)nc2n1CCc1ccccc1	-20.7%	.	.	.	.	.
O=[N+]([O-])c1cc(/C=N/Nc2nc3ccccc3[nH]2)c(O)cc1O	-65.2%	?	-27.9%	?	-30.6%	23.9µM*
CC(=O)N1CCCN(C(=O)c2cc(COc3c(F)cccc3F)on2)CC1	.	0.6%	13.4%	-1.9%	0.2%	3.2%
COc1ccc(/C=C/c2cc(C(=O)O)c3ccccc3n2)cc1	.	-6.8%	?	-15.0%	?	0.0675µM*
CCc1nnc(NC(=O)C2CCN(c3ncnc4sc(C)c(C)c34)CC2)s1	.	2.2%	-4.6%	-0.2%	-2.6%	6.0%
CCC(C)N(C(=O)COC(=O)CNC(=O)c1sc2ccccc2c1Cl)C1CCS(=O)(=O)C1 (centres undefined)	.	24.5%	-1.6%	11.3%	5.6%	21.3µM*
COc1ccc(C(=O)C=CNNC(=O)c2ccc(Cl)cc2)cc1	.	.	-6.3%	6.7%	-7.0%	-6.1%
CCCc1cc(NC(=O)COC(=O)c2nccnc2N)n(-c2ccccc2)n1	.	-5.5%	-3.8%	0.2%	-4.7%	-1.6%
COc1ccc2c(c1)CCc1c(C(=O)Nc3ccc(OC)c(OC)c3)noc1-2	-13.8%	2.4%	16.1%	1.6%	10.8%	2.39µM*
CNC(=O)c1csc(-c2ccc(C)cc2)n1	24.9%	?	?	?	?	16.9µM*
Clc1ccc(-c2noc(CCCc3ccccc3)n2)cc1	4.7%	8.5%	8.0%	?	5.8%	26.9µM*
CC(C)OC(=O)[C@@H]1CC[C@H](C)[C@@H](CCC[C@@H]2CC=C[C@H](CC#N)O2)O1	5.9%	.	.	.	.	.
Brc1ccc(-c2csc(N3CCOCC3)n2)cc1	.	16.6%	3.98µM*	-13.7%	?	8.49µM*
C/C(=N\O)c1ccc2c3ccccc3n(C)c2c1	39.7%	?	?	?	?	19µM*
C=CCOC(=O)C(=O)/C=C/c1csc2ccccc12	.	1.8%	0.9%	?	-0.8%	26.9µM*
CCOc1ccc(/C=N/NC(=O)c2ccc(CSc3nc4ccccc4[nH]3)cc2)cc1	-6.8%	-1.3%	11.8%	-2.2%	3.7%	6.75µM*
CCOc1ccc(NC(=O)Nc2ccc3nccnc3c2)cc1	-22.1%	-5.1%	4.9%	-11.6%	-0.3%	19µM*
COc1ccc(CCC(=O)Nc2nc3ccccc3[nH]2)cc1	-1.2%	8.2%	2.24µM*	?	3.55µM*	?
Cc1cc(NC2CCCC2)n2ncc(-c3ccccc3)c2n1	.	-2.0%	?	0.164µM*	?	0.213µM*
CCOC(=O)C1=C(CN2CCN(c3ccc(C)cc3C)CC2)NC(=O)NC1c1ccc(OC)cc1 (centres undefined)	.	.	.	.	.	-0.6%
CCOc1[nH]n(-c2ccccc2)c(=O)c1C=Nc1ccc(OC)cc1	-8.5%	-0.5%	1.8%	-6.6%	-5.3%	?
SMILES	SMN2 splice enh	p53 reactivation	Rab9 promoter act	ELG1 genotoxic	NPC1 prom act	FLuc counter
CCc1ccc(-c2ccc(SCC(=O)Nc3nnc(C)s3)nn2)cc1	12.6µM*	-6.2%	1.26µM*	?	2.24µM*	0.301µM*
Cc1cc(C(=O)OCc2nc3ccccc3s2)c(C)o1	-2.0%	.	.	.	.	19µM*
COc1ccc(Cl)cc1S(=O)(=O)N(C)CC(=O)NCc1ccc2c(c1)OCO2	.	-4.2%	-2.7%	0.6%	-5.7%	0.4%
Nc1c(C(=O)N2CCOCC2)sc2nc3c(cc12)CCCC3	.	-0.8%	0.112µM*	0.58µM*	0.355µM*	0.477µM*
Cc1cc(NC(=O)c2cccs2)n(-c2ccccc2)n1	-8.8%	-2.9%	-6.9%	3.1%	2.2%	1.7%
CC(=O)OCC(=O)[C@@]1(OC(C)=O)[C@H](C)C[C@H]2[C@@H]3C[C@H](F)C4=CC(=O)C=C[C@@]4(C)[C@]3(F)[C@H](O)C[C@@]21C	-17.8%[20.6 µM]	.	.	.	.	.
CNc1cnn(-c2ccc(C)cc2)c(=O)c1Cl	11.2µM*	6.9%	3.16µM*	?	1.58µM*	13.5µM*
COc1ccc(C(=O)c2oc3ccccc3c2N)cc1	12.6µM*	?	?	9.2µM*	3.55µM*	10.7µM*
CCCC[C@@H]1C[C@H]1C(NC(=O)c1cccs1)c1ccc(Cl)cc1 (some centres undefined)	-72.6%	.	.	.	.	.
COC(=O)c1cc(NC(=O)c2cccs2)ccc1N1CCOCC1	8.9%	-4.2%	-2.1%	-6.2%	-5.0%	-5.4%
Cc1c(NC(=O)c2cccs2)cccc1-c1nc2cc(Cl)ccc2o1	.	.	.	.	.	5.36µM*
CCOc1ccc(NC(=O)CN(C)C(=O)c2cccnc2Sc2ccccc2Cl)cc1OCC	.	-10.0%	2.6%	0.5%	-1.0%	1.8%
COc1ccccc1NC(=O)CN1C(=O)C(c2ccc(F)cc2)=NC12CCCCC2	-22.8%	.	.	.	.	-1.9%
Cc1cc(C)cc(NC(=O)C(=O)NCC2CCCN2S(=O)(=O)c2cccs2)c1 (centres undefined)	.	-1.1%	1.3%	-11.8%	6.3%	-8.3%
CC(=O)Nc1ccc2oc(-c3cc(F)c(F)cc3Cl)nc2c1	8.91µM*	11.9%	0.398µM*	1.84µM*	0.316µM*	1.9µM*
COc1cccc(/C=N/NC(=S)Nc2cccc(C(=O)O)c2)c1	14.1µM*	-5.1%	3.16µM*	1.4%	2µM*	1.69µM*
O=C(O[C@@H]1Cc2c(O)cc(O)cc2OC1c1ccc(O)c(O)c1)c1cc(O)c(O)c(O)c1 (some centres undefined)	3.3%	.	.	.	.	.
CCc1ccc(-c2ccc(SCC(=O)NCC3CCCO3)nn2)cc1 (centres undefined)	14.1µM*	-3.2%	?	8.6%	?	3.38µM*
O=C(COC(=O)CCCSc1nc2ccccc2[nH]1)Nc1ccc(Cl)cc1	8.9%	-5.9%	-6.0%	2.0%	-5.0%	19µM*
O=C(O)c1ccccc1C(=O)Nc1ccc(-c2csc(-c3ccccc3)n2)cc1	71.8%	?	20.2%	?	5.3%	16.9µM*
CC(C)c1cccc2nc3c(c(C(C)(C)C)c12)Cn1c-3cccc1=O	-4.7%	.	.	.	.	.
CNC(=O)COC(=O)/C=C/c1cn(-c2ccccc2)nc1-c1ccc(C)o1	.	-3.8%	-1.5%	0.1%	-1.5%	15.1µM*
O=[N+]([O-])c1cccc(N=Cc2sc3ccccc3c2O)c1	9.1%	2.0%	?	?	26.0%	?
Cn1c(O)c(/C=N/NC(=O)c2cc3ccccc3cc2O)c2ccccc21	.	?	3.55µM*	?	?	16.9µM*
